Most compounds without a hit are left out; they make up all but 7.5% or so of the library.
NPC1 prom act: NPC1 promoter activation; Huh7 NPC1 promoter luciferase reporter, 24 h; Potency, µM (highest dose often 9.22 µM), for the others: at the top dose activation, actives largely listed as activators; 320,000 tested, 2.4% active; AID 485313; further: % of control where 0% means no effect; nearly all actives have a fitted effect of over 60% in size
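Stable NPC1-promoter luciferase Huh7 line; cpd (DMSO) 24 h, 37 °C, 5% CO2; Amplite luciferase reagent 10 min RT; luminescence readout. qHTS format.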
ELG1 genotox: induces genotoxicity in HEK293T cells with luciferase-tagged ELG1 | AID 504466 | HEK293T ELG1-luciferase reporter, luminescence, 16 h | 330,000 tested, 1.3% active | Potency, µM (titrated, usually from 46 µM), for the others: at the highest dose activity change, positive = activation, hits mostly activators; further: % of control where 0% means no effect; nearly all actives have a fitted effect of over 60% in size
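HEK293T cells expressing luciferase-tagged ELG1 were treated with compound or DMSO for 16 hr at 37°C. Luciferase activity was then read after 30 min with ONE-Glo at room temperature; rising signal flags genetic stress.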
Luc counter: counter-screen: inhibitors of Kinase-Glo firefly luciferase | 200,000 tested, 0.28% active | Potency, µM (top dose mostly 38.3 µM), for inactives: at the highest dose activity change, negative = inhibition, usual class: inhibitors | Kinase-Glo luciferase, ATP luminescence, 8 min; further: on the % scale 0 is the no-effect control and ±100 the full control effect; nearly all actives have a fitted effect of over 60% in size
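Substrate mix (final 50 mM imidazole pH 7.2, 50 mM KCl, 7 mM MgCl2, 10 uM ATP, 0.01% Tween 20, 0.05% BSA) plus pin-tool compound, then Kinase-Glo detection mix; 8 min ambient, luminescence read.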
SMN2 splice up: enhancers of SMN2 splice variant expression; 210,000 tested, 2.8% active; AID 1458; HEK293 SMN2-luciferase splicing reporter, luminescence, 30-36 h; Potency, µM (top dose mostly 46.1 µM), for inactives: at the top dose activity change, positive = activation, actives largely listed as activators; further: % of control where 0% means no effect; nearly all actives have a fitted effect of over 55% in size
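HEK293 cells carry an SMN2 minigene-luciferase reporter in which exon 7 inclusion puts luciferase in frame. Cells were seeded at 2000 cells/well, attached for 10-12 hours, then exposed to compounds for 30-36 hours at 37C before ONE-Glo luminescence.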
FLuc counter: counter-screen for miR-21 project: firefly luciferase inhibitors or activators; Potency, µM (top dose mostly 57.5 µM), for the others: top-dose activity change, negative = inhibition, actives largely listed as inhibitors; purified FLuc, Km substrates, luminescence inhibition; AID 588342; 360,000 tested, 6.9% active;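 further: plate controls were vehicle for no effect and reference inhibitor for full effect; nearly all actives have a fitted effect of over 55% in size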
Target sequence (P08659 whole entry, looked up): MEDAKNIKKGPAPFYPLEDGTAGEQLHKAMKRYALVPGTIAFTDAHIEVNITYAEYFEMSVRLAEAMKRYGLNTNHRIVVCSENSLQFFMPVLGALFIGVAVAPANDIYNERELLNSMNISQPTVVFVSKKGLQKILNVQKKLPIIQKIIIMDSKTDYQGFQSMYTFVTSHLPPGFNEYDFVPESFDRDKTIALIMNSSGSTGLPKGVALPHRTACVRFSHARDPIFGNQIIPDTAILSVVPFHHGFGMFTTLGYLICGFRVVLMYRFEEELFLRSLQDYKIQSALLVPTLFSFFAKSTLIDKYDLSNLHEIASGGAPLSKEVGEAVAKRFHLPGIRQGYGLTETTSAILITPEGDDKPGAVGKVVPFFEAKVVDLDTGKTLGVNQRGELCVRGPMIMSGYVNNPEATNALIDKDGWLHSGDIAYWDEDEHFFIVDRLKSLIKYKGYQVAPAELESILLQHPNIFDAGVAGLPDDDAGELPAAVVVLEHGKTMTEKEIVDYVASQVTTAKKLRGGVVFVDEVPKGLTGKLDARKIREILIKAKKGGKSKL
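Biochemical qHTS of compounds, final roughly 60 µM downward over six points, against 10 nM purified firefly luciferase using Km concentrations of substrates (10 uM D-luciferin, 10 uM ATP) in Tris acetate pH 7.5 buffer; luminescence output.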
Rab9 promoter act: activators of Rab9 promoter; 320,000 tested, 2.8% active; Potency, µM (top dose mostly 9.22 µM), without a hit: top-dose activation, negative = inhibition, hits mostly activators; Huh7 Rab9 promoter-luciferase reporter, luminescence, 24 h; AID 485297; further: % of control where 0% means no effect; nearly all actives have a fitted effect of over 60% in size
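Luminescence from Amplite-detected luciferase (10 minutes, ambient) reports Rab9 promoter activation. Before that, stable Rab9-luciferase Huh7 cells (1500/well, reduced-serum OP-MEM I plus 10% FBS) were exposed to compound for 24 hours at 37C.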
An asterisk follows results filed as active; u = inconclusive; x = no result given; ! = not active in a repeat; [ ] = remark or other dose. The call rests on the fitted dose curve; in most records, active means well fitted curve in the direction sought with a large enough effect; inconclusive means small, poorly fitted or top-dose-only effect, or another doubt; inactive means no such curve, though single readings can be large; an effect the other way counts as inactive or inconclusive. Potency means the concentration at half of the fitted maximal effect.

SMILES	NPC1 prom act	ELG1 genotox	Luc counter	SMN2 splice up	FLuc counter	Rab9 promoter act
COc1ccc(C(=O)Nc2nnc(S(=O)(=O)N3CCCCCC3)s2)cc1OC	-0.4%	4.2%	x	x	u	-8.2%
CCOC(=O)c1cc(NC(=O)N(C)C2CCCCC2)c(C)nc1C	1.4%	0.2%	x	x	2.5%	0.0%
O=C(Nc1ccc(-c2nnn(CC(=O)N3CCN(C(=O)c4ccco4)CC3)n2)cc1)c1ccccc1F	15.7%	-5.7%	0.9%	-5.0%	10.7µM*	23.6%
Cc1cccc(N(C)C(=O)Cn2cnc3nc4c(cc3c2=O)CCCC4)c1	x	x	x	x	-4.3%	x
NN(Cc1ccccc1)C(=S)Nc1ccc(Cl)c(Cl)c1	0.1%	-3.8%	x	x	-11.3%	1.3%
COc1cccc(C(=O)CSc2nccn2C)c1	1.58µM*	u	x	x	16.9µM*	2.51µM*
COc1ccc(CC(=O)Nc2cccc(C(=O)O)c2C)cc1	26.2%	12.8%	-6.1%	15.8µM*	u	16.6%
O=C(c1ccc(-c2ccc([N+](=O)[O-])cc2)o1)N1CCCC(C(F)(F)F)C1 (centres undefined)	15.1%	-0.1%	x	x	1.3%	-1.5%
COc1ccc2nc(-c3ccccc3)cc(OC)c2c1	17.9%	u	-4.3%	u	12µM*	20.4%
O=C(Nc1ccccc1)Nc1ccc2ocnc2c1	u	13.4%	11.2µM*	u	10.7µM*	1.26µM*
Oc1ccc(Nc2nc(-c3ccccc3F)nc3ccccc23)cc1	3.1%	-7.0%	x	x	-5.6%	3.3%
O=C(O)C(=O)/C(=C\c1ccsc1)c1ccc2ccccc2n1	18.1%	u	x	x	u	21.4%
CCOc1ccc2c(c1)C(=O)c1cc(OCC(=O)O)ccc1-2	14.3%	-7.6%	x	x	3.38µM*	2.2%
CCOC(=O)c1sc(Nc2nc3c(OC)cccc3s2)cc1C	u	-0.6%	1.5%	-108.0%	7.57µM*	u
Cc1ccc2cc3c(N)c(C(=O)N4CC(=O)Nc5ccccc54)sc3nc2c1	-13.1%	26.1%	-2.7%	2.4%	-13.7%	-4.0%
Cc1cccc(CSc2ccc(-c3ccco3)nn2)c1	u	u	-1.6%	u	12µM*	u
Cc1ccc(C)c(NC(=O)CCCN2C(=O)C(c3ccccc3)Oc3cccnc32)c1 (centres undefined)	x	x	x	x	-2.8%	x
CCOC(=O)c1ccc(CC(=O)c2ccc(O)cc2O)o1	-4.5%	-15.2%	-0.3%	-2.1%	4.7%	1.5%
O=C(O)c1ccn(CSc2cc(Cl)ccc2Cl)n1	-0.9%	-0.3%	x	x	-7.5%	-3.1%
Clc1ccc(OCc2nc3ccccc3n2Cc2ccccc2)c(Cl)c1	x	x	x	3.8%	6.01µM*	x
COc1ccc(-n2ncc3c(N4CCC(C)CC4)ncnc32)cc1	0.112µM*	0.259µM*	x	x	0.536µM*	0.1µM*
Cc1ccccc1N=C1NN=C(c2ccccc2F)CS1	u	18.0%	-1.2%	11.2µM*	21.3µM*	u
Cc1ccc(NC(=O)C2CCCN(c3ncccn3)C2)cc1F (centres undefined)	3.55µM*	9.2µM*	-7.7%	17.8µM*	10.7µM*	u
Cc1cccc(Nc2nc(Nc3cccc(C)c3)nc(N3CCOCC3)n2)c1	x	x	x	-13.1%	-6.8%	x
O=C(/C=C/c1ccccc1)N/C(=C/c1ccccc1)C(=O)Nc1cccc(C(=O)O)c1	-1.4%	-0.5%	1.1%	-9.4%	23.9µM*	4.6%
SMILES	NPC1 prom act	ELG1 genotox	Luc counter	SMN2 splice up	FLuc counter	Rab9 promoter act
CC1CCc2nc(NC(=O)c3ccco3)sc2C1 (centres undefined)	0.447µM*	u	-20.9%	-24.5%	0.301µM*	0.282µM*
COc1cccc(-n2c(=O)c3cc(OC)c(OC)cc3n(CC(=O)Nc3ccc(F)cc3)c2=O)c1	x	x	x	0.0%	-3.6%	x
O=c1cc(-c2ccccc2)oc2cc(O)c(O)c(O)c12	x	u	0.7%	u	x	x
COC(=O)CSc1nnc(SCc2ccc(Cl)cc2)s1	-0.1%	1.8%	-11.2%	-9.2%	16.9µM*	-3.5%
COc1ccc(/C=N/NC(=O)c2nc(-c3ccccc3)cc(-c3ccccc3)n2)cc1OC	3.1%	-1.0%	-6.2%	-37.0%	2.39µM*	-3.0%
O=c1c(-c2cc3ccccc3o2)[n+]([O-])c2ccccc2n1OCc1ccccn1	u	u	-14.9%	u	12µM*	u
O=C(O)CCn1cc(/C=C2\NC(=S)N(c3ccccc3)C2=O)c(-c2ccc(Br)cc2)n1	-3.3%	2.1%	2.7%	0.8%	u	8.6%
CCOC(=O)c1ccc(-c2ccc(C=O)o2)cc1	u	u	x	x	23.9µM*	u
Cc1ccc(N/C=C/c2onc(C)c2[N+](=O)[O-])cc1	2.51µM*	1.3µM*	x	x	0.601µM*	0.631µM*
CCn1c(=O)n(-c2ccc(F)c(Cl)c2)c(=O)c2sc3ccccc3c21	x	x	x	0.2%	1.8%	x
CCSc1ncc(Cl)c(C(=O)Nc2nc3ccc(OC)cc3s2)n1	x	x	x	-4.3%	-6.5%	x
O=C(COc1ccccc1-c1nnc(-c2ccccc2)o1)Nc1ccc(Br)cc1F	x	x	x	x	4.78µM*	x
CCc1ccc(NC(=O)Cn2c(=O)n(Cc3ccccc3)c(=O)c3oc4ccccc4c32)cc1	x	x	x	x	-3.9%	x
COc1ccc(-c2ccnc3nc(N4CCN(c5ccccc5)CC4)nn23)cc1	-1.1%	0.0%	3.9%	0.7%	-7.2%	-12.9%
COc1ccc(/C=N/Nc2cc(N(C)C)nc(N(C)C)n2)cc1	2.7%	-8.1%	0.9%	-8.7%	15.1µM*	-4.1%
CC(=O)c1c(C)[nH]c(C(=O)Nc2cccc(S(=O)(=O)N3CCCC3)c2)c1C	x	16.4µM*	x	x	x	x
COc1ccc2nc(NC(=O)c3ccccc3F)sc2c1	0.447µM*	u	x	x	0.338µM*	0.316µM*
CCn1c(O)c(N=Nc2ccc3ccccc3n2)c2ccccc21	3.16µM*	5.8µM*	x	x	3.01µM*	1.12µM*
O=C(CSc1nccc(=O)[nH]1)c1cc2ccccc2o1	-4.1%	10.2%	x	x	15.1µM*	3.6%
O=C(CSc1ncccn1)N1CCN(S(=O)(=O)c2ccccc2)CC1	3.2%	0.1%	x	x	-1.0%	-4.3%
CCC1CCC(NC(=O)Nc2cccc(OC)c2)CC1 (centres undefined)	3.98µM*	u	-2.0%	x	4.78µM*	1.26µM*
